Assay results taken from PubChem BioAssay (NCI).
About 79,000 compounds went through this panel and 15% of them were active in at least one assay; those are over-represented in the sample as a whole. A number with no mark means an inactive call. Activity calls are given as the source filed them. Cut-off read from the data, not from the text of the source: active = growth inhibition above about 70%; inactive = the rest.

Assay: NCI Yeast Anticancer Drug Screen. Data for the CLN2oe strain (AID 163);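 note: 0% = growth of vehicle-only control cultures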
Details: S. cerevisiae CLN2oe strain, stronger effect = higher value
Experimental: Growth inhibition of yeast strains with defined genetic alterations is measured as a screen for potential anti-cancer activity. Selected strains with alterations in DNA damage repair or cell cycle control were exposed to compounds and growth inhibition was measured relative to vehicle treated controls. The strain used in this assay is CLN2oe

SMILES	growth inhibition (at 1.2 µM) [%]	growth inhibition (at 3.7 µM) [%]	growth inhibition (at 11.0 µM)	growth inhibition (at 33.0 µM)	growth inhibition (at 100.0 µM)
CN(C)[C@@H]1C(=O)C(C(N)=O)=C(O)[C@@]2(O)C(=O)C3=C(O)c4c(O)cccc4C[C@H]3C[C@@H]12	-7	-15	27%	98% (active)	99% (active)
O=c1ccc(=O)n(-c2ccccc2)[nH]1	7	20	29%	71% (active)	97% (active)
Nc1ccc2c(c1)C(=O)c1ccc(F)cc1-2	5	7	11%	20%	16%
Cc1nc(-c2cc3cc([N+](=O)[O-])ccc3oc2=O)cs1	-22	3	8%	20%	81% (active)
CC1CC[C@]2(C(=O)O)CCC3(C)C(=CC(=O)C4[C@@]5(C)CCC(=O)C(C)(C)C5CC[C@]43C)[C@@H]2[C@H]1C (stereo not given in full)	1	37	92% (active)	97% (active)	97% (active)
CCOC(=O)/C(=C\c1ccc(C#N)cc1)C(C)=O	-20	-27	3%	87% (active)	99% (active)
Cc1cccc(/C=N/NC(=S)N2CCCC2)n1	-30	-31	10%	93% (active)	96% (active)
COc1ccc(C/C=N/Nc2ccc([N+](=O)[O-])cc2)cc1OC	8	6	12%	1%	20%
